# Bioassay records: PubChem, The Scripps Research Institute Molecular Screening Center
# DAX1 inh-1 = blocks DAX1 repression of SF-1 activated StAR promoter | HEK293T StAR-luciferase reporter, SF-1/DAX-1 repression relief | inhibition, % at 6.8 µM | 370,000 tested, 1.1% active | AID 652010;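 active means inhibition above the mean over all tested compounds plus 3 SD, cut at about 3.6% in these data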;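 further: 0% = DAX-1 cells with DMSO and 100% = cells lacking DAX-1 with DMSO; higher inhibition means more luminescence from relief of DAX-1 repression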
# ssDAF-12 act = activates DAF-12 receptor from parasite S. stercoralis; HEK293 ssDAF-12/GRIP1 lit1-tk-luc reporter, luminescence; % of 3 µM dafachronic acid response; activation, % at 6.8 µM; 370,000 tested, 1% active;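 active means activation above the mean over all tested compounds plus 3 SD, cut at about 0.9% in these data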;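 further: 0% = DMSO-only wells and 100% = 3 µM delta7-dafachronic acid wells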
# DAX1 inh-2 = inhibitors of human orphan nuclear receptor DAX1 (NR0B1). HEK293 Gal4-DAX1 luciferase reporter, luminescence. 340,000 tested, 0.99% active. inhibition, % at 6.75 µM;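 active means inhibition above the mean over all tested compounds plus 3 SD, cut at about 4.2% in these data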;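 further: 0% = DAX1-transfected cells with DMSO and 100% = empty-vector control cells with DMSO; inhibition shows as a rise in luminescence from relieved DAX1 repression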
# Target sequence (P51843 207-470 limits assumed): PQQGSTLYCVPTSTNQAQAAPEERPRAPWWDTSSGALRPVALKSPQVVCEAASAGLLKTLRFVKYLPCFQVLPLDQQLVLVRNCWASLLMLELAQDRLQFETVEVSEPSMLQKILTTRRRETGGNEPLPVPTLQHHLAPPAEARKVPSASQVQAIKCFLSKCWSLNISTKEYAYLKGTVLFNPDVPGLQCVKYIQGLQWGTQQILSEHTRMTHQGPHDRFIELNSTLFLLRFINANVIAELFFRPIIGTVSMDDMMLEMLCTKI
# SMARCA2 activ = SMARCA2 function activation, primary screen; MG213 cells, MMTV-luciferase reporter, dexamethasone, overnight; activation, % at 9.1 µM; 370,000 tested, 1% active; AID 652017; in the data active means activation above about 7.8%;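 further: 0% = vehicle wells and 100% = reference activator wells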
# hcDAF12 agonist = activators of H. contortus DAF-12 nuclear receptor. HEK293 hcDAF-12 lit1-tk-luc reporter, luminescence; 0% DMSO, 100% Δ7-dafachronic acid. activation, % at 6.8 µM. 370,000 tested, 1.4% active. AID 652067;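 active means activation above the mean of all tested compounds plus 3 SD, cut at about 5.5% in these data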;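 further: 100% = response to 3 µM Δ7-dafachronic acid high control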
# hgDAF-12 ag = activates the H. glycines DAF-12 receptor ligand-binding domain; 370,000 tested, 1.8% active; activation, % at 6.8 µM; HEK293 GAL4-hgDAF12 UAS-luciferase reporter, agonist luminescence; normalized to butyrate control;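 active means activation above a cutoff set at the mean of all screened compounds plus 3 SD, cut at about 10% in these data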;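 further: 0% = DMSO wells and 100% = sodium butyrate wells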
# DAX1 inh confirm = confirmation of human DAX1 (NR0B1) inhibitors; shares compounds with DAX1 inh-1; HEK293T StAR-promoter luciferase reporter, SF-1/DAX-1 repression; inhibition, % at 6.8 µM; 2,400 tested, 87% active;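 active means inhibition above the average of every tested compound plus 3 SD, cut at about 3.8% in these data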;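 further: 0% = DAX-1 cells with DMSO and 100% = no DAX-1 control cells with DMSO; active compounds raise luminescence by relieving repression of the StAR reporter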
# SF1 AF2mut Luc = nonselective inhibitor or artifact in SF-1 mutant DAX1 counter-screen | shares compounds with DAX1 inh-1 | HEK293 StAR-luciferase, SF-1 AF2 mutant, luminescence | inhibition, % at 6.8 µM | 2,400 tested, 78% active;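 active means inhibition above the mean of all tested compounds plus 3 SD, cut at about 3% in these data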;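 further: 0% = DAX-1 transfected cells with DMSO and 100% = cells without DAX-1 with DMSO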
# SMARCA2 act conf = SMARCA2 activation, confirmation screen | shares compounds with SMARCA2 activ | MG213 cells, MMTV-luciferase with dexamethasone, luminescence, overnight; MG213 cells expressing E1A, Rb sequestered; DMSO wells 0%, reference activator 100% | activation, % at 9.1 µM | 3,500 tested, 30% active | AID 652260;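 active means activation above its plate's cutoff, the mean activation of tested wells plus 3 SD, cut at about 7.9% in these data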
# GAL4-VP16 Luc = activates GAL4-VP16 luciferase, flagging SMARCA2 activator hits; activation, % at 9.1 µM; 3,500 tested, 41% active; shares compounds with SMARCA2 activ; HEK293 GAL4-VP16 pG5luc reporter, luciferase luminescence; scaled: DMSO wells 0%, SAHA wells 100%; AID 686939;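 active means activation above the solvent-only control well mean plus 3 SD, averaged across control plates, cut at about 5.2% in these data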
# LXRb hcDAF ctr = LXR-beta agonism as hcDAF-12 counter-screen; shares compounds with hcDAF12 agonist; HEK293 Gal4-LXR tk-luc reporter, luminescence, 24 h; normalized: DMSO 0%, positive control 100%; activation, % at 6.8 µM; 3,400 tested, under 10 active; AID 743027;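 active means mean percent activation of the reporter above a cutoff set as the average over tested compounds plus their standard deviation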
# Target sequence (P55055 whole entry, looked up, the tested form may be a part): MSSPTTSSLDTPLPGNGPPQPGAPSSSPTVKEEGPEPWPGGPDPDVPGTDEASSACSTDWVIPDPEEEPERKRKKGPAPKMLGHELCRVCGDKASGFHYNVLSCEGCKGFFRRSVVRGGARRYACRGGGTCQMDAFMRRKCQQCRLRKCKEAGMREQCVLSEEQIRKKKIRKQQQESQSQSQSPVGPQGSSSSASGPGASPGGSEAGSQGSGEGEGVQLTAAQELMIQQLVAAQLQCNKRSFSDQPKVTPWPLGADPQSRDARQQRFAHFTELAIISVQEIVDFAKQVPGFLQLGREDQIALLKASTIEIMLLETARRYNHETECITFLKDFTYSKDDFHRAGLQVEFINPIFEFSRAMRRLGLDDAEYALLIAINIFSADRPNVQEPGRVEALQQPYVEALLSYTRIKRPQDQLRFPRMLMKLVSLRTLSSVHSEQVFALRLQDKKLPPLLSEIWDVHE
# hcDAF12 ag = hcDAF-12 agonism, confirmation assay; shares compounds with hcDAF12 agonist; HEK293 hcDAF-12 lit1-tk-luc reporter, luminescence; % of Δ7-dafachronic acid response; activation, % at 6.8 µM; 3,400 tested, 61% active; AID 743032;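 active means mean activation across triplicate tests above the threshold derived from the earlier primary screen, cut at about 5.5% in these data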;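 further: 0% = DMSO only wells and 100% = 3 µM Δ7-dafachronic acid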
# * marks the source's active call; other numbers are inactive results; / = not tested or not shown. Most compounds without a hit are left out; they make up all but 4.8% or so of the library.
SMILES,DAX1 inh-1,ssDAF-12 act,DAX1 inh-2,SMARCA2 activ,hcDAF12 agonist,hgDAF-12 ag,DAX1 inh confirm,SF1 AF2mut Luc,LXRb hcDAF ctr,hcDAF12 ag,others
Cc1nn(CC(=O)NC(C)CCc2ccccc2)c(=O)c2nn(-c3ccccc3)c(C)c12 (stereo unspecified),-4,-1,-1,-5,-3,-4,/,/,/,/,
Cc1cc(Br)ccc1NC(=O)CCN1C(=O)c2ccncc2C1=O,0,0,0,-4,1,3,/,/,/,/,
O=C(COC(=O)/C=C/c1c(F)cccc1Cl)NCC1CCCO1 (stereo unspecified),2,-1,-1,-1,-1,1,/,/,/,/,
CCC(CO)NC(=O)c1ccccc1C(F)(F)F (stereo unspecified),1,-1,0,-2,-2,-1,/,/,/,/,
CCCCc1nc2cc(C(=O)N(C)C3CCOCC3)ccc2o1,4.6*,1,1,6,7.6*,10,5.5*,6.8*,0,3,
Cc1ccc2nc(CSc3nc(C)cc(C)c3C#N)[nH]c2c1,5.8*,2.0*,1,2,17*,9,14*,7.4*,2,20*,
Brc1csc(/C=N/Nc2nc3ccccc3s2)c1,5.9*,2.4*,4,0,13*,20*,15*,11*,2,9.1*,
NC(=O)c1ccsc1NC(=O)COC(=O)c1ccccc1F,0,-1,0,-1,-1,-2,/,/,/,/,
COc1ccc(Cn2nnnc2C(c2cc3cc(C)ccc3[nH]c2=O)N2CCN(C)CC2)cc1 (stereo unspecified),0,-1,2,-2,0,0,/,/,/,/,
COc1ccc(OCc2cc(C(=O)NC(C)Cn3cncn3)no2)c(Cl)c1 (stereo unspecified),6.0*,0.9*,2,1,6.7*,11*,3,1,0,6.8*,
FC(F)(F)c1ccccc1CN1CCCc2nc(-c3ccccc3)ccc21,1,-1,/,2,0,0,/,/,/,/,
Cc1ccc(C(=O)Nc2nccs2)cc1,6.6*,2.4*,2,5,12*,12*,10.0*,6.4*,1,14*,
O=C(COC(=O)COc1ccccc1[N+](=O)[O-])Nc1ccc2c(c1)OCO2,0,-1,-1,2,1,-2,/,/,/,/,
COc1ccc2oc(C(=O)Nc3ccccn3)c(C)c2c1,13*,1.1*,0,5,18*,21*,12*,6.1*,2,18*,
CC(C)(C)NC(=O)C(c1ccccc1)n1c(=O)c(-c2ccco2)nc2ccccc21 (stereo unspecified),2,-1,/,-2,0,0,/,/,/,/,
COCCNc1ncnc2c1cnn2-c1ccc(Cl)cc1,4.9*,0,2,8.4*,6.9*,12*,11*,6.4*,2,5,SMARCA2 act conf=17*;GAL4-VP16 Luc=10*
COc1ccc(NC(=O)c2nc3ccccc3s2)cc1,5.0*,2.5*,-1,3,17*,10,13*,8.2*,2,15*,
Cc1ccc(C(=O)COC(=O)c2cccc(NC(=O)c3ccc([N+](=O)[O-])cc3[N+](=O)[O-])c2)cc1,1,0,-1,2,5,7,/,/,/,/,
CC(=O)Nc1ccc(NC(=O)CSc2nnc(NC(=O)c3cccc(F)c3)s2)cc1,7.5*,1.1*,-1,2,12*,9,4.6*,4.6*,0,4,
CCN1CCN(C(=O)C(C)N(c2ccc(C)cc2)S(C)(=O)=O)CC1 (stereo unspecified),0,-1,0,0,-1,-1,/,/,/,/,
Cc1nc2c(C(=O)O)cnn2c(C)c1Cc1ccccc1F,0,0,1,-4,-1,1,/,/,/,/,
COc1ccc(C(=O)/C=C2\Sc3ccccc3N2C)cc1,5.7*,5.9*,/,6,19*,28*,16*,9.8*,2,18*,
Cc1ccc(NC(=O)CCc2ccccc2)cc1C,1,0,4,6,0,9,/,/,/,/,
Nc1nc(=O)n([C@@H]2CS[C@H](CO)O2)cc1F,0,-1,/,-6,2,3,/,/,/,/,
O=C(/C=C/Nc1ccccc1C(F)(F)F)c1ccco1,4.9*,1.1*,1,8,10*,19*,13*,8.3*,1,9.1*,
SMILES,DAX1 inh-1,ssDAF-12 act,DAX1 inh-2,SMARCA2 activ,hcDAF12 agonist,hgDAF-12 ag,DAX1 inh confirm,SF1 AF2mut Luc,LXRb hcDAF ctr,hcDAF12 ag,others
Fc1ccc2nc3[nH]c4ccccc4c3nc2c1,4.8*,1,3,13*,9.0*,12*,14*,8.5*,2,11*,SMARCA2 act conf=17*;GAL4-VP16 Luc=13*
O=C(Nc1ccccc1C(=O)N1CCCCCC1)c1ccc(Cl)cc1,-1,-1,-1,0,1,-4,/,/,/,/,
COc1ccc(NC(=O)c2cc3ccccn3n2)cc1,7.9*,0,1,10*,9.2*,9,15*,5.8*,1,5.8*,SMARCA2 act conf=4;GAL4-VP16 Luc=12*
COc1ccc(Cl)c2c1[nH]c1nc(SCc3ccccn3)nnc12,11*,1.6*,2,6,8.6*,15*,10*,3,1,6.1*,
Cc1ccc(OCCn2cc(/C=N/NC(=O)c3ccncc3)c3ccccc32)cc1,-1,-1,0,-1,-2,0,/,/,/,/,
CCN(CC)S(=O)(=O)c1ccc(C)c(NC(=O)COc2ccc3c(C)cc(=O)oc3c2)c1,-2,-1,2,0,-2,0,/,/,/,/,
COC(=O)[C@H](CCSC)NC(=O)N1CCC(C)CC1,1,-1,0,-2,-1,-1,/,/,/,/,
Cc1ccsc1/C=N/Nc1cccc(C(=O)O)c1,11*,1,-8,2,10*,17*,19*,11*,2,19*,
